Assay results from PubChem BioAssay (NCI).
Compounds without any hit were thinned out: in the full panel of roughly 79,000, 15% have a hit. A number with no mark means an inactive call. Activity calls are given as the source filed them. Cut-off read from the data, not from the text of the source: active = growth inhibition above about 70%; inactive = the rest.

How the values were obtained:
[1] = NCI Yeast Anticancer Drug Screen. Data for the rad50 strain (AID 155);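 note: 0% = growth of vehicle-only cultures of the same strain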; conditions: S. cerevisiae rad50 strain growth inhibition, stronger effect = higher value
In short: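 Yeast carrying a defined DNA repair defect were exposed to test compounds, and growth was compared with vehicle-treated controls to give percent inhibition.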

[2] = NCI Yeast Anticancer Drug Screen. Data for the mec2-1 strain (AID 157); conditions: S. cerevisiae mec2-1 strain, stronger effect = higher value
In short: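 Yeast mec2-1 mutant treated with compound. Readout: growth inhibition vs vehicle controls.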

[3] = NCI Yeast Anticancer Drug Screen. Data for the sgs1 mgt1 strain (AID 161);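 note: 0% = growth of cultures given vehicle only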; conditions: S. cerevisiae sgs1 mgt1 strain, stronger effect = higher value
In short: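 Test agents were incubated with a DNA-repair-mutant yeast strain. Growth was then read and compared against vehicle-treated controls.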

[4] = NCI Yeast Anticancer Drug Screen. Data for the cln2 rad14 strain (AID 165);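 note: 0% = growth equal to vehicle treated cultures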; conditions: S. cerevisiae cln2 rad14 strain, stronger effect = higher value
In short: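 cln2 rad14 yeast strain; compound exposure; growth inhibition read vs vehicle controls.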

[5] = NCI Yeast Anticancer Drug Screen. Data for the bub3 strain (AID 167); conditions: S. cerevisiae bub3 mutant strain, stronger effect = higher value
In short: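 Compounds were applied to a genetically altered yeast strain carrying a cell-cycle control defect. Growth inhibition was scored against vehicle-treated controls.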

[6] = NCI Yeast Anticancer Drug Screen. Data for the mlh1 rad18 strain (AID 175); conditions: S. cerevisiae mlh1 rad18 strain growth inhibition, stronger effect = higher value
In short: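 Yeast w/ defined DNA-repair lesions; compound exposure; growth vs vehicle controls → % inhibition.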

[7] = at 5.0 µM (retest, dose inferred, filed as 0.5)
[8] = at 50.0 µM (retest, dose inferred, filed as 5.0)

SMILES: O=S(=O)(c1ccccc1)N1C2C3CCC(CC3)C21 (centres undefined)
- growth inhibition [1, 7]: -1%
- growth inhibition [1, 8]: -4%
- growth inhibition ([1]; at 50.0 µM): 1.2%
- growth inhibition [2, 7]: -11%
- growth inhibition [2, 8]: -16%
- growth inhibition ([2]; at 50.0 µM): 2.75%
- growth inhibition [3, 7]: -3%
- growth inhibition [3, 8]: -32%
- growth inhibition ([3]; at 50.0 µM): 23%
- growth inhibition [4, 7]: -1%
- growth inhibition [4, 8]: 3%
- growth inhibition ([4]; at 50.0 µM): 7.65%
- growth inhibition [5, 7]: 14%
- growth inhibition [5, 8]: 96% (active)
- growth inhibition ([5]; at 50.0 µM): 76.6% (active)
- growth inhibition [6, 7]: -13%
- growth inhibition [6, 8]: -5%
- growth inhibition ([6]; at 50.0 µM): 1.5%

SMILES: O=C(O)c1cc([N+](=O)[O-])c(Cl)c([N+](=O)[O-])c1Cl
- growth inhibition [1, 7]: 80% (active)
- growth inhibition [1, 8]: 99% (active)
- growth inhibition ([1]; at 50.0 µM): 62.8%
- growth inhibition [2, 7]: 82% (active)
- growth inhibition [2, 8]: 99% (active)
- growth inhibition ([2]; at 50.0 µM): 42.3%
- growth inhibition [3, 7]: 20%
- growth inhibition [3, 8]: 93% (active)
- growth inhibition ([3]; at 50.0 µM): 46.9%
- growth inhibition [4, 7]: 38%
- growth inhibition [4, 8]: 100% (active)
- growth inhibition ([4]; at 50.0 µM): 43.1%
- growth inhibition [5, 7]: 51%
- growth inhibition [5, 8]: 96% (active)
- growth inhibition ([5]; at 50.0 µM): 64%
- growth inhibition [6, 7]: 70% (active)
- growth inhibition [6, 8]: 99% (active)
- growth inhibition ([6]; at 50.0 µM): 49%

SMILES: CC(CN1CCCCCCC1)C(C#N)(c1ccccc1)c1ccccc1 (centres undefined)
- growth inhibition [1, 7]: 4%
- growth inhibition [1, 8]: 47%
- growth inhibition ([1]; at 50.0 µM): 66.1%
- growth inhibition [2, 7]: 3%
- growth inhibition [2, 8]: 39%
- growth inhibition ([2]; at 50.0 µM): 47.6%
- growth inhibition [3, 7]: 19%
- growth inhibition [3, 8]: 74% (active)
- growth inhibition ([3]; at 50.0 µM): 67.5%
- growth inhibition [4, 7]: 6%
- growth inhibition [4, 8]: 46%
- growth inhibition ([4]; at 50.0 µM): 84.1% (active)
- growth inhibition [5, 7]: 9%
- growth inhibition [5, 8]: 68%
- growth inhibition ([5]; at 50.0 µM): 55.4%
- growth inhibition [6, 7]: 10%
- growth inhibition [6, 8]: 55%
- growth inhibition ([6]; at 50.0 µM): 70.3% (active)

SMILES: Cc1ccc(C#CCN2CCCCC2)cn1
- growth inhibition [1, 7]: -142%
- growth inhibition [1, 8]: -82%
- growth inhibition ([1]; at 50.0 µM): 4.45%
- growth inhibition [2, 7]: -77%
- growth inhibition [2, 8]: -47%
- growth inhibition ([2]; at 50.0 µM): 11.1%
- growth inhibition [3, 7]: -64%
- growth inhibition [3, 8]: -22%
- growth inhibition ([3]; at 50.0 µM): 22.8%
- growth inhibition [4, 7]: -60%
- growth inhibition [4, 8]: -46%
- growth inhibition ([4]; at 50.0 µM): 69.2%
- growth inhibition [5, 7]: -66%
- growth inhibition [5, 8]: -54%
- growth inhibition ([5]; at 50.0 µM): -0.5%
- growth inhibition [6, 7]: -138%
- growth inhibition [6, 8]: -87%
- growth inhibition ([6]; at 50.0 µM): 11.7%

SMILES: CC1CCS(=O)(=O)CC1.[Cl][Hg][Cl]
- growth inhibition [1, 7]: 98% (active)
- growth inhibition [1, 8]: 99% (active)
- growth inhibition ([1]; at 50.0 µM): 99.6% (active)
- growth inhibition [2, 7]: 99% (active)
- growth inhibition [2, 8]: 99% (active)
- growth inhibition ([2]; at 50.0 µM): 99.6% (active)
- growth inhibition [3, 7]: 99% (active)
- growth inhibition [3, 8]: 99% (active)
- growth inhibition ([3]; at 50.0 µM): 99.6% (active)
- growth inhibition [4, 7]: 99% (active)
- growth inhibition [4, 8]: 99% (active)
- growth inhibition ([4]; at 50.0 µM): 99.3% (active)
- growth inhibition [5, 7]: 99% (active)
- growth inhibition [5, 8]: 99% (active)
- growth inhibition ([5]; at 50.0 µM): 99.5% (active)
- growth inhibition [6, 7]: 99% (active)
- growth inhibition [6, 8]: 99% (active)
- growth inhibition ([6]; at 50.0 µM): 99.5% (active)

SMILES: O=[As]c1ccc(Cl)cc1Cl (centres undefined)
- growth inhibition [1, 7]: 100% (active)
- growth inhibition [1, 8]: 99% (active)
- growth inhibition ([1]; at 50.0 µM): 99.7% (active)
- growth inhibition [2, 7]: 100% (active)
- growth inhibition [2, 8]: 100% (active)
- growth inhibition ([2]; at 50.0 µM): 99.7% (active)
- growth inhibition [3, 7]: 99% (active)
- growth inhibition [3, 8]: 100% (active)
- growth inhibition ([3]; at 50.0 µM): 99.7% (active)
- growth inhibition [4, 7]: 100% (active)
- growth inhibition [4, 8]: 99% (active)
- growth inhibition ([4]; at 50.0 µM): 99.3% (active)
- growth inhibition [5, 7]: 99% (active)
- growth inhibition [5, 8]: 100% (active)
- growth inhibition ([5]; at 50.0 µM): 99.2% (active)
- growth inhibition [6, 7]: 100% (active)
- growth inhibition [6, 8]: 99% (active)
- growth inhibition ([6]; at 50.0 µM): 99.3% (active)

SMILES: CCN(CCCl)c1cc(CN(C)C)cc(NC(=O)c2ccc(C(=O)Nc3cccc(N(CCCl)NN)c3)cc2)c1
- growth inhibition [1, 7]: -6%
- growth inhibition [1, 8]: 91% (active)
- growth inhibition ([1]; at 50.0 µM): 89.4% (active)
- growth inhibition [2, 7]: -5%
- growth inhibition [2, 8]: 98% (active)
- growth inhibition ([2]; at 50.0 µM): 98.2% (active)
- growth inhibition [3, 7]: 10%
- growth inhibition [3, 8]: 98% (active)
- growth inhibition ([3]; at 50.0 µM): -2.7%
- growth inhibition [4, 7]: 1%
- growth inhibition [4, 8]: 95% (active)
- growth inhibition ([4]; at 50.0 µM): 56.2%
- growth inhibition [5, 7]: -16%
- growth inhibition [5, 8]: 92% (active)
- growth inhibition ([5]; at 50.0 µM): 97.8% (active)
- growth inhibition [6, 7]: 25%
- growth inhibition [6, 8]: 97% (active)
- growth inhibition ([6]; at 50.0 µM): 98.5% (active)

SMILES: Cc1cc[n+](C2=C(Nc3cc(C)cc(C)c3)C(=O)c3ccccc3C2=O)cc1
- growth inhibition [1, 7]: -3%
- growth inhibition [1, 8]: 9%
- growth inhibition ([1]; at 50.0 µM): 24.9%
- growth inhibition [2, 7]: -2%
- growth inhibition [2, 8]: 11%
- growth inhibition ([2]; at 50.0 µM): 28.5%
- growth inhibition [3, 7]: -1%
- growth inhibition [3, 8]: 16%
- growth inhibition ([3]; at 50.0 µM): 9.5%
- growth inhibition [4, 7]: -9%
- growth inhibition [4, 8]: 1%
- growth inhibition ([4]; at 50.0 µM): 6.75%
- growth inhibition [5, 7]: 1%
- growth inhibition [5, 8]: 45%
- growth inhibition ([5]; at 50.0 µM): 16%
- growth inhibition [6, 7]: -3%
- growth inhibition [6, 8]: 15%
- growth inhibition ([6]; at 50.0 µM): 51.8%
